# High-throughput results from PubChem BioAssay.
# Hits are enriched below; roughly 9.2% of the tested compounds scored in any of these assays.
# NPC1 promoter act: qHTS Assay for NPC1 Promoter Activators | hit rate 2.4% among 320,000 | Huh7 NPC1 promoter luciferase reporter, 24 h | Potency, µM (highest dose often 9.22 µM), for inactives: at the top dose activation, most hits filed as activators; note: % of control where 0% means no effect; nearly all actives have a fitted effect of over 60% in size
#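 Stably transfected Huh7 (NPC1 promoter→luciferase), 1500 cells/well in Opti-MEM + 10% FBS, 2 h settle, then compound 24 h at 37 °C. Luminescence after 10 min with Amplite reagent.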
# ELG1 DNA repair: qHTS screen for small molecules that inhibit ELG1-dependent DNA repair in human embryonic kidney (HEK293T) cells expressing luciferase-tagged ELG1 | HEK293T ELG1-luciferase reporter, luminescence, 16 h; DNA damage induced by 5-fluorouridine | Potency, µM (doses to about 46.1 µM), for inactives: at the top dose activity change, negative = inhibition, usual class: inhibitors | hit rate 2.3% among 330,000; note: % is set by controls: 0 for no effect and ±100 for the full control effect; nearly all actives have a fitted effect of over 55% in size
#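 In this reporter screen, reduction of luminescence relative to DMSO vehicle indicated activity. Compounds and 5-fluorouridine were added together to 2,000 cells per well, incubated for 16 hr at 37 °C, then developed with ONE-Glo.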
# ELG1 genotoxic: qHTS screen for small molecules that induce genotoxicity in human embryonic kidney (HEK293T) cells expressing luciferase-tagged ELG1 | Potency, µM (top dose mostly 46 µM), inactives show at the highest dose activity change, positive = activation, actives largely listed as activators | HEK293T ELG1-luciferase reporter, luminescence, 16 h | hit rate 1.3% among 330,000 | AID 504466, 2011; note: % of control where 0% means no effect; nearly all actives have a fitted effect of over 60% in size
#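 After overnight (16 hr) compound treatment at 37 °C, ELG1-luciferase HEK293T cells were lysed with ONE-Glo; luminescence quantified 30 min later at room temperature.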
# FLuc counter: qHTS profiling assay for firefly luciferase inhibitor/activator using purifed enzyme and Km concentrations of substrates (counterscreen for miR-21 project). purified FLuc, Km substrates, luminescence inhibition. Luciferin 4-monooxygenase (Photinus pyralis), P08659. AID 588342, 2011. Potency, µM (top dose mostly 57.5 µM), for the others: at the top dose activity change, negative = inhibition, usual class: inhibitors. hit rate 6.9% among 360,000;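 note: plate controls were vehicle for no effect and reference inhibitor for full effect; nearly all actives have a fitted effect of over 55% in size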
# Target sequence (P08659 whole entry, looked up): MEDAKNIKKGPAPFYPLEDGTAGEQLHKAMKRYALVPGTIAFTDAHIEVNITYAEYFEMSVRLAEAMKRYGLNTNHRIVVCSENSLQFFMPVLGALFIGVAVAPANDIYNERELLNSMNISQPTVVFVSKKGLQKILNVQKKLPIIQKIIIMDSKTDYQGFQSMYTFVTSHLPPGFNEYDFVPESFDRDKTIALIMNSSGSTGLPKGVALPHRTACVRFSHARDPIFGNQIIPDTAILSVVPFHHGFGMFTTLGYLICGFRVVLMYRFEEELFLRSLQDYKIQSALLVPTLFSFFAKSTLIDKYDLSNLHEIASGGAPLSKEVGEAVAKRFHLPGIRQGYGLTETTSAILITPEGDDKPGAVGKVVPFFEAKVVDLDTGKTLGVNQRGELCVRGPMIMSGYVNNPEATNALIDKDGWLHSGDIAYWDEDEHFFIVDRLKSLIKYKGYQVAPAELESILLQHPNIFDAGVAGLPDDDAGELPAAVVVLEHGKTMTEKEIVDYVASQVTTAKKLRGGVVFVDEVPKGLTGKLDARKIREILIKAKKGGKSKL
#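 Purified P. pyralis luciferase, 10 nM final, with Km-level 10 uM D-luciferin and 10 uM ATP in 50 mM Tris acetate pH 7.5, 10 mM Mg acetate, 0.01% Tween-20, 0.05% BSA; 6-point qHTS titration about 60 µM downward; luminescence read.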
# SMN2 splice up: qHTS Assay for Enhancers of SMN2 Splice Variant Expression; HEK293 SMN2-luciferase splicing reporter, luminescence, 30-36 h; hit rate 2.8% among 210,000; Potency, µM (doses to about 46.1 µM), for inactives: at the highest dose activity change, positive = activation, hits mostly activators; note: % of control where 0% means no effect; nearly all actives have a fitted effect of over 55% in size
#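 HEK293 cells carry an SMN2 minigene-luciferase reporter in which exon 7 inclusion puts luciferase in frame. Cells were seeded at 2000 cells/well, attached for 10-12 hours, then exposed to compounds for 30-36 hours at 37C before ONE-Glo luminescence.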
# Rab9 prom act: qHTS Assay for Rab9 Promoter Activators | Huh7 Rab9 promoter-luciferase reporter, luminescence, 24 h | Potency, µM (doses to about 9.22 µM), for the others: at the highest dose activation, negative = inhibition, usual class: activators | hit rate 2.8% among 320,000 | AID 485297, 2010; note: % of control where 0% means no effect; nearly all actives have a fitted effect of over 60% in size
#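 Luminescence read-out: Huh7 cells stably expressing Rab9-luciferase, treated 24 h with compound at 37 °C, then lysed with luciferase reagent for 10 min at ambient before reading.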
# * marks the source's active call; other numbers are inactive results; ? = inconclusive; / = no result given; [ ] = remark or other dose. Calls come from the whole dose curve; as a rule, active = well fitted curve in the direction sought with a large enough effect; inconclusive = small, poorly fitted or top-dose-only effect, or another doubt; inactive = no such curve, though single readings can be large; an effect the other way counts as inactive or inconclusive. Potency is the fitted concentration of half-maximal effect.
SMILES,NPC1 promoter act,ELG1 DNA repair,ELG1 genotoxic,FLuc counter,SMN2 splice up,Rab9 prom act
CN(CC1CCCO1)S(=O)(=O)c1ccc(C(=O)NCc2ccccc2)cc1 (stereo not given),0.6%,?,-4.4%,1.4%,-25.0%,-2.5%
ClC(=C\c1ccccc1)/C=N/N1CCN(c2ccccn2)CC1,3.16µM*,?,9.2µM*,?,14.1µM*,?
O=C(Cc1ccc(Cl)cc1)Nc1ccccc1N1CCN(C(=O)c2ccccc2)CC1,-0.5%,?,-26.1%,-0.7%,/,9.2%
Cc1cccc(N(C)C(=O)CCNS(=O)(=O)c2ccc3c(c2)CCN3C(=O)C2CC2)c1,/,/,/,5.3%,/,/
O=C(Nc1ccc(Br)cc1)Nc1ccccc1Cl,2.24µM*,?,?,2.69µM*,/,?
COc1ccc(C)cc1N(C(=O)c1snc(C(N)=O)c1N)C(C(=O)NC1CCCCC1)c1ccc(C)o1 (stereo not given),-4.8%,-19.5%,-6.8%,1.1%,/,-5.1%
Cc1c(Cl)cnc(NC(=O)COC(=O)CCc2nc3ccccc3s2)c1Cl,1.9%,18.3%,6.2%,-0.1%,5.6%,-0.2%
COc1cccc(CS(=O)(=O)c2nnnn2-c2ccccc2)c1,/,/,/,/,8.9%,/
COc1ccc(-c2noc(C)c2-c2ccc3ccccc3n2)c(O)c1,3.1%,?,-4.8%,1.1%,-37.5%,3.8%
Cc1ccc(C)c(NC(=S)N2CCC(NC(=O)c3ccco3)CC2)c1,-1.7%,-10.5%,8.9%,6.3%,/,9.4%
COc1ccc(C(=O)N=c2sc3c(C)ccc(OC)c3n2C)cc1OC,1.58µM*,?,-2.7%,2.69µM*,/,1.78µM*
COc1ccc(C(=O)NCC2OCCc3ccccc32)cc1 (stereo not given),29.0%,?,6.6%,15.1µM*,-18.1%,17.2%
O=C(O)c1ccc2nc3c(nc2c1)-c1ccccc1C3=O,13.9%,?,2.9%,15.1µM*,7.6%,?
N/C(=N\OC(=O)c1ccc2c(c1)OCO2)c1ccncc1,3.16µM*,?,?,1.51µM*,/,2.51µM*
Cc1nonc1C1CCCN1C(=O)c1cc(COc2ccc(F)cc2F)on1 (stereo not given),?,?,?,9.53µM*,/,2.24µM*
Cc1ccn2cc(C34CC5CC(CC(C5)C3)C4)nc2c1,-1.4%,?,-3.0%,6.75µM*,13.4%,-0.2%
CC(=O)c1ccccc1NC(=O)COC(=O)Cc1cccc(C(F)(F)F)c1,2.1%,1.5%,-1.8%,1.6%,/,4.2%
O=C(CN1C(=O)S/C(=C\C=C\c2ccccc2)C1=O)NC1CCS(=O)(=O)C1 (stereo not given),2.51µM*,?,7.2%[9.26 µM],5.36µM*,/,2.82µM*
CCCCc1nn2c(=O)cc(COC(=O)CNC(=O)COc3ccc(C)cc3)nc2s1,/,/,/,-5.4%,/,/
COC(=O)[C@@H](NC(=O)O[C@@H]1C(=O)c2ccc(OC)cc2O[C@H]1c1cccc(C(F)(F)F)c1)C(C)C,-2.0%,?,-3.7%,3.4%,-2.6%,-0.6%
COc1cc(N=c2c([N+](=O)[O-])nn(-c3ccc4c(c3)OCCO4)n2O)cc(OC)c1,28.6%,?,14.9%,?,12.6µM*,?
COc1ccc(C(=O)COC(=O)CCc2ccccc2)cc1,-5.4%,-1.3%,-2.7%,26.9µM*,/,-2.2%
CC(C)(C)S(=O)(=O)c1cnc(-c2ccc(Cl)cc2)nc1N,2.51µM*,?,10.4%,?,/,2.24µM*
COc1ccc(-c2csc(NC(=O)C3CCN(c4ncnc5sc(C)c(C)c45)CC3)n2)cc1OC,-37.3%,5.17µM*,-10.7%,-1.9%,/,-36.1%
CN1C(=O)/C(=C/c2cccc(Cl)c2)Sc2ccc(C(=O)N3CCCC3)cc21,-13.1%,?,-14.3%,-14.8%,/,-4.3%
SMILES,NPC1 promoter act,ELG1 DNA repair,ELG1 genotoxic,FLuc counter,SMN2 splice up,Rab9 prom act
O=S(=O)(Nc1ncccn1)c1ccc(NC(=S)NCCc2ccccc2)cc1,-3.7%,8.7%,3.4%,-8.5%,-2.7%,-5.7%
CCn1c(C)nc2cc(C(=O)N/N=C/c3ccc(OC)c(O)c3)ccc21,2.9%,2.7%,2.6%,?,-17.2%,-3.2%
CCOC(=O)CN(C(=O)COc1nc(-c2ccccc2)cc(C)c1C#N)c1ccccc1C,-7.0%,20.6µM*,-0.2%,-0.4%,/,-8.8%
CCOC(=O)c1cc(NC(=O)CC(C)(C)CC(=O)O)ccc1N1CCCCC1,-6.6%,-0.9%,-1.0%,5.3%,/,-5.2%
c1ccc2c(Oc3ccc4c(c3)OCO4)nncc2c1,1.26µM*,?,?,6.01µM*,10µM*,0.631µM*
CC(=O)Nc1ccn(-c2ccccc2)n1,13.0%,?,5.3%,?,15.7%,16.9%
CCOC(=O)c1cc(-c2ccc(N)cc2)sc1N,2.82µM*,?,7.31µM*,15.1µM*,11.2µM*,2.24µM*
O=C(Nc1cccc(-n2cnnn2)c1)c1cc(Cl)nc(Cl)c1,1.3%,1.3%,-1.5%,0.3%,/,1.4%
Cc1ccc(NC(=O)CSc2ccc(-c3cccs3)nn2)cc1Cl,/,/,/,1.3%,/,/
Cc1cc2ncc(C(=O)N=CN(C)C)cn2n1,-0.5%,7.0%,12.1%,-1.4%,-3.3%,-0.3%
CN(C)S(=O)(=O)c1ccc2c(c1)N(CC(=O)Nc1ccc(OC(F)(F)F)cc1)C(=O)CS2,/,/,/,-14.9%,/,/
CCN(CC)C(=O)c1cc(-c2ccccc2OC)on1,?,?,?,16.9µM*,12.2%,?
OCCN1CCN(CC(O)COc2ccc(-c3ccccc3)cc2)CC1 (stereo not given),15.0%,?,?,?,-7.7%,25.8%
COc1ccc(-c2cn3ccccc3n2)cc1,0.562µM*,?,1.3µM*,0.757µM*,/,0.398µM*
CC(=O)Nc1nc2cc(C(N)=O)ccc2s1,1.1%,-5.2%,4.5%,-28.0%,/,-0.1%
